This note sets out measurements from PubChem BioAssay (NCATS).

Records with an inconclusive call do not appear. Values without a mark were called inactive. The call rests on the fitted dose curve; in most records, active means well fitted inhibition curve with a large enough effect; inconclusive means small, poorly fitted or top-dose-only effect; inactive means flat fitted curve, though single readings scatter.
On the % scale 0 is the no-effect control and ±100 the full control effect.

Sequence of Calcium and integrin-binding protein 1 (Homo sapiens) (Q99828 whole entry, looked up): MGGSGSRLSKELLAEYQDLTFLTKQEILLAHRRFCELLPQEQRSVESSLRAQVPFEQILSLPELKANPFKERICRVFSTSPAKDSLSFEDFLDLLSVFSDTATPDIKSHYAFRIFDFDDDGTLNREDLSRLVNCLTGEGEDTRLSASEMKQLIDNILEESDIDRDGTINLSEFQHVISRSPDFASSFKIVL

This experiment addresses Calcium and integrin-binding protein 1 (Homo sapiens) (UniProt Q99828). Kind of experiment: Primary qHTS for Identification of Calcium Integrin Binding Protein 1 (CIB1) Competitor (AID 1508620).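 Further: GST tagged CIB1 binding a fluorescein labelled alphaIIb integrin peptide tracer; top concentration of the series differs between compounds.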 The conditions noted are these: CIB1-GST / FITC-alphaIIb peptide fluorescence polarization; series mostly up to 114 µM; activity change, negative = inhibition: at the top concentration. An outline of the steps: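 Fluorescence polarization competition: CIB1-GST (1 uM final) preincubated with compound 15 min at room temperature, then FITC-labeled alphaIIb peptide (100 nM final) added for another 15 min. Polarization read at Ex 480/Em 540.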
Background: In qHTS, concentration-response curves come from the screen itself.
With `O=C(c1ccc(Cl)cc1)N1CCN(c2ccnc3cc(Cl)ccc23)CC1`, the “activity change, negative = inhibition” value is -4.03%. For `COc1ccc2cc3c(NC(=O)c4ccco4)nn(C)c3nc2c1` the value was -6.47%; for `C=C1C(=O)O[C@@H]2/C=C(/C)[C@@H](OC(C)=O)C/C=C(\C)C[C@@H](OC(=O)/C(=C/CO)CO)[C@@H]12`, 2.03% [at 57.7 µM]; for `CC1(C)CC[C@]23CO[C@@]4(CCC5[C@@]6(C)CC[C@H](O[C@@H]7OC[C@H](O[C@@H]8O[C@H](CO)[C@@H](O)[C@H](O)[C@H]8O[C@@H]8OC[C@@H](O)[C@H](O)[C@H]8O)[C@H](O)[C@H]7O)[C@@](C)(CO)C6CC[C@@]5(C)[C@]4(C)CC2=O)[C@@H]3C1` (some centres undefined), 5.59% [at 30.2 µM]. `CC(C)S(=O)(=O)c1ccc2nccc(Nc3ccc4scnc4c3)c2c1`: the “activity change, negative = inhibition” value is 1.03%. As to `C=C1C(=O)OC2/C=C(\C)CC3C=C(CC/C=C(\C)CCC12)C(=O)O3` (centres undefined), the “activity change, negative = inhibition” value is 4.28% [at 57.7 µM].

Take `COc1cc(CCC2=NN=C(NC(=O)c3ccc(N4C[C@@H](C)N[C@@H](C)C4)cc3)C2)cc(OC)c1`: the “activity change, negative = inhibition” value is -8%. For the molecule `COC(=O)C1=COC(O[C@@H]2O[C@H](CO[C@@H]3O[C@H](COC(=O)/C=C\c4ccc(O)cc4)[C@@H](O)[C@H](O)[C@H]3O)[C@@H](O)[C@H](O)[C@H]2O)C2C(CO)=CCC12` (some centres undefined), the “activity change, negative = inhibition” value is -2.17% [at 30.2 µM].

On to `COC(=O)N1CCC(n2ncc3c(N4CCOCC4)nc(-c4ccc(NC(=O)NC5CC5)cc4)nc32)CC1`, for which the “activity change, negative = inhibition” value is 6.18%.

For the molecule `COc1cc(CCO)ccc1O[C@@H]1O[C@H](CO)[C@@H](O)[C@H](O)[C@H]1O`, the “activity change, negative = inhibition” value was -6.76% [at 57.7 µM]. `CC(C)c1ccc(-c2cc(=O)c3ccccc3o2)cc1`: the “activity change, negative = inhibition” value was 0.843%. Regarding `N#Cc1cc(-c2ccnc(Nc3ccc(N4CCOCC4)cc3)n2)ccc1OC1CCOCC1`, the “activity change, negative = inhibition” value is -6.69%. `C/C=C(\C)C(=O)OC1C(C)C2(O)C(C=C(CO)CC3(O)C(=O)C(C)=CC32)C2C(C)(C)C12OC(=O)C(C)C` (centres undefined): the “activity change, negative = inhibition” value is 0.04% [at 57.7 µM]. `CN(C)C(=O)C(=O)c1cn(C)c2cc(Cl)c(C(=O)N3CCC(Cc4ccc(F)cc4)CC3)cc12`: the “activity change, negative = inhibition” value is -5.88%.

Consider `COc1ccc([C@H]2OC[C@H]3O[C@@H](O[C@H]4[C@@H]2NC[C@@H]4O)[C@H](O)[C@H]3O)cc1`, for which the “activity change, negative = inhibition” value is -2.38% [at 57.7 µM]. For the molecule `CC(CCC1(O)OC2CC3C4CC=C5CC(O[C@@H]6O[C@H](CO)[C@@H](O[C@@H]7O[C@@H](C)[C@H](O)[C@@H](O)[C@H]7O)[C@H](O)[C@H]6O[C@@H]6O[C@@H](C)[C@H](O)[C@@H](O)[C@H]6O)CCC5(C)C4CCC3(C)C2C1C)CO[C@@H]1O[C@H](CO)[C@@H](O)[C@H](O)[C@H]1O` (some centres undefined), the “activity change, negative = inhibition” value is 1.08% [at 30.2 µM]. Take `CCCCOC(=O)NS(=O)(=O)c1sc(CC(C)C)cc1-c1ccc(Cn2ccnc2)cc1`: the “activity change, negative = inhibition” value was 2.33%. Turning to `C=C1CC[C@H]2C(=C)CC[C@H]3C(=C)C(=O)O[C@@H]3[C@@H]12`, the “activity change, negative = inhibition” value was -18.3%. For `C=C1C(=O)O[C@@H]2[C@H]1CC[C@H](C)C(CCC(=O)O)C2(C)O` (some centres undefined) the value was -5.61%; for `O=C(NCc1nc2ccccc2c(=O)n1-c1ccc(F)cc1)Nc1ccc(Cl)c(C(F)(F)F)c1`, -3.59%.

Take `O=c1[nH]c2ccccc2n1CCN1CCN(c2cccc(C(F)(F)F)c2)CC1`: the “activity change, negative = inhibition” value was -4%. Turning to `CN1CCN(C2=Nc3ccccc3Nc3ccc(Cl)cc32)CC1`, the “activity change, negative = inhibition” value is -6.89%. Consider `C[C@@H]1O[C@@H](O[C@H]2[C@H](OC(=O)[C@]34CCC(C)(C)C[C@H]3C3=CCC5[C@@]6(C)C[C@H](O)[C@H](O[C@@H]7O[C@H](C(=O)O)[C@@H](O)[C@H](O)[C@H]7O)[C@@](C)(CO)C6[C@H](O)C[C@@]5(C)[C@]3(C)C[C@H]4O)O[C@@H](CO)[C@@H]2O)[C@H](O)[C@H](O)[C@H]1O[C@@H]1OC[C@@H](O)[C@H](O[C@H]2OC[C@](O)(CO)[C@H]2O)[C@H]1O` (some centres undefined), for which the activity change, negative = inhibition is 1.16% [at 12.4 µM]. Consider `C=C1C(=O)OC[C@@H]1C/C=C(\C)CC1CC(C)C(=O)O1` (some centres undefined), for which the “activity change, negative = inhibition” value was 5.15%. Regarding `COc1cc(F)c(F)c(Nc2ccc(I)cc2F)c1NS(=O)(=O)C1(CC(O)CO)CC1` (centres undefined), the “activity change, negative = inhibition” value is -0.662%. With `S=C(c1ccc(-c2ccc(Cl)c(Cl)c2)o1)N1CCCCC1` the figure was -2.09%. In the case of `CCn1c(=O)c(-c2ccc(-c3cncs3)cc2Cl)cc2cnc(Nc3ccc(N4CCN(C)CC4)cc3)nc21`, the “activity change, negative = inhibition” value is -5.8%. Consider `CC(=O)O[C@@H]1CC[C@@]2(C)[C@H](CC[C@@H]3[C@@H]2C[C@H](OC(C)=O)[C@]2(C)[C@@H](C(C)=O)CC[C@@H]32)C1`, for which the “activity change, negative = inhibition” value is 1.76%. With `N[C@@H]1c2cccnc2[C@H](OC(=O)N2CCC(n3c(=O)[nH]c4ncccc43)CC2)CC[C@H]1c1cccc(F)c1F` the figure was 1.79%; with `C=C1[C@@H](OC(C)=O)CC[C@@]2(C)[C@@H](OC(C)=O)[C@H](OC(C)=O)C3=C(C)C[C@H](OC(=O)C(C)CC)[C@@H]([C@@H](OC(C)=O)[C@H]12)C3(C)C` (some centres undefined), -19.5% [at 30.2 µM]; with `CC(C)CCNC(=O)c1ccc2c(c1)nc(Nc1n[nH]c3ccc(-c4ccccc4OC(F)(F)F)cc13)n2C1CCC(O)CC1` (centres undefined), -2.07%. In the case of `O=C(NCCN1CCC(n2c(=O)[nH]c3ccccc32)CC1)c1cc2cc(F)ccc2[nH]1`, the “activity change, negative = inhibition” value is 0.426%. In the case of `CCCCCCCCC(=O)N[C@H](CN1CCCC1)[C@H](O)c1ccc2c(c1)OCCO2`, the “activity change, negative = inhibition” value was 1.33%. `CC(C)n1nc(C#Cc2ccccc2)c2c(N)ncnc21`: the “activity change, negative = inhibition” value was -12.8%. On to `O=C(Nc1cccc2cccnc12)c1ccc(N2C(=O)[C@@H]3C4C=CC(C4)[C@@H]3C2=O)cc1`, for which the “activity change, negative = inhibition” value was -0.9%. Turning to `Cc1ccccc1C(C(=O)NC1CCCCC1)N(C(=O)Cn1cnc2ccccc21)c1cccc(F)c1` (centres undefined), the “activity change, negative = inhibition” value is 9.23%. With `CC(C)(C)C1CCN(C(=O)n2ncc(C(O)(c3ccccc3)c3ccccc3)n2)CC1`, the “activity change, negative = inhibition” value is -3.66%. With `CNc1nc(Nc2ccc(C(=O)N3CCOCC3)cc2OC)nc2[nH]cc(Cl)c12` the figure was 3.11%. For `C=C(C)C(=O)OC1CC(CO)CCC/C(CO)=C/C2OC(=O)C(=C)C21` (centres undefined), the “activity change, negative = inhibition” value was -7.86% [at 57.7 µM].
